Experimental findings from PubChem BioAssay (NCI) are described below.

The panel holds about 79,000 compounds, 15% with a hit somewhere; the sample as a whole holds those more often. A number with no mark means an inactive call. The source made the active and inactive calls. Rule as the data show it: active = growth inhibition above about 70%; inactive = the rest.

Assay [1] can be described thus: NCI Yeast Anticancer Drug Screen. Data for the rad50 strain (AID 155).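 Also: 0% = growth of vehicle-only cultures of the same strain.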 The conditions noted are these: S. cerevisiae rad50 strain growth inhibition, stronger effect = higher value. Summed up: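 Relative growth inhibition (compound vs vehicle) was measured in yeast with a defined repair-gene alteration.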
Assay [2] in a line: NCI Yeast Anticancer Drug Screen. Data for the mec2-1 strain (AID 157). The conditions noted are these: S. cerevisiae mec2-1 strain, stronger effect = higher value. Summed up: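 Strain: mec2-1 (DNA repair/cell cycle alteration). Compound exposure, then growth measured; inhibition expressed relative to vehicle.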
Assay [3] can be described thus: NCI Yeast Anticancer Drug Screen. Data for the sgs1 mgt1 strain (AID 161).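 Also: 0% = growth of cultures given vehicle only.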 The conditions noted are these: S. cerevisiae sgs1 mgt1 strain, stronger effect = higher value. Summed up: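 Test agents were incubated with a DNA-repair-mutant yeast strain. Growth was then read and compared against vehicle-treated controls.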
Assay [4] in a line: NCI Yeast Anticancer Drug Screen. Data for the cln2 rad14 strain (AID 165).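 Also: 0% = growth equal to vehicle treated cultures.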 As to conditions: S. cerevisiae cln2 rad14 strain, stronger effect = higher value. Summed up:
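Compounds are applied to the cln2 rad14 yeast strain, and growth is then compared with that of vehicle-treated cultures to give inhibition.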

Assay [5] can be described thus: NCI Yeast Anticancer Drug Screen. Data for the bub3 strain (AID 167). The conditions noted are these: S. cerevisiae bub3 mutant strain, stronger effect = higher value. Summed up:
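Screening used yeast with an engineered genetic alteration affecting cell cycle control. Compound-exposed cultures were compared with vehicle cultures, and reduced growth was taken as inhibition.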

A short description of assay [6]: NCI Yeast Anticancer Drug Screen. Data for the mlh1 rad18 strain (AID 175). The conditions noted are these: S. cerevisiae mlh1 rad18 strain growth inhibition, stronger effect = higher value. Summed up:
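Read-out is yeast growth inhibition, calculated against vehicle-only controls. The compound was applied to a strain engineered with DNA damage repair alterations.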

The mark [7] stands for this setting: at 5.0 µM (retest, dose inferred, filed as 0.5).
The mark [8] stands for this setting: at 50.0 µM (retest, dose inferred, filed as 5.0).

As to `O=[N+]([O-])c1ccc(/C=C/[n+]2ccc3ccccc3c2)o1`, the growth inhibition was 29% in assay [1] (setting [7]); 93% (active) in assay [1] (setting [8]); 98.8% (active) in assay [1] (at 50.0 µM); 24% in assay [2] (setting [7]); 91% (active) in assay [2] (setting [8]); 98.8% (active) in assay [2] (at 50.0 µM). Further, the growth inhibition is 40% in assay [3] (setting [7]); 98% (active) in assay [3] (setting [8]); 98.9% (active) in assay [3] (at 50.0 µM); -6% in assay [4] (setting [7]); 95% (active) in assay [4] (setting [8]); 96.2% (active) in assay [4] (at 50.0 µM). For the same compound, the growth inhibition in assay [5] (setting [7]) is 10%; in assay [5] (setting [8]), 97% (active); in assay [5] (at 50.0 µM) it was 99.2% (active); in assay [6] (setting [7]) it was 52%; in assay [6] (setting [8]) it was 97% (active); in assay [6] (at 50.0 µM), 99% (active).
`Cc1cc(C)c(O)c(C(C)(C)C)c1`: the growth inhibition in assay [1] (setting [7]) is -1%; in assay [1] (setting [8]) it was 3%; in assay [1] (at 50.0 µM), 92.3% (active); in assay [2] (setting [7]), 1%; in assay [2] (setting [8]), 1%; in assay [2] (at 50.0 µM), 59.7%. Also, the growth inhibition was 1% in assay [3] (setting [7]); 0% in assay [3] (setting [8]); 74.7% (active) in assay [3] (at 50.0 µM); 2% in assay [4] (setting [7]); 8% in assay [4] (setting [8]); 64.6% in assay [4] (at 50.0 µM). Besides, the growth inhibition in assay [5] (setting [7]) was 3%; in assay [5] (setting [8]) it was -10%; in assay [5] (at 50.0 µM), 66.8%; in assay [6] (setting [7]), 2%; in assay [6] (setting [8]), 4%; in assay [6] (at 50.0 µM) it was 89.7% (active).
In the case of `CN(C)c1ccc(/C=N/N=C(/C#N)[S][Sn]([S]/C(C#N)=N/N=C/c2ccc(N(C)C)cc2)([c]2ccccc2)[c]2ccccc2)cc1`, the growth inhibition in assay [1] (setting [7]) was 7%; in assay [1] (setting [8]), 95% (active); in assay [1] (at 50.0 µM), 98.3% (active); in assay [2] (setting [7]) it was 1%; in assay [2] (setting [8]), 96% (active); in assay [2] (at 50.0 µM), 96.5% (active). Also, the growth inhibition was 10% in assay [3] (setting [7]); 92% (active) in assay [3] (setting [8]); 97.7% (active) in assay [3] (at 50.0 µM); 0% in assay [4] (setting [7]); 89% (active) in assay [4] (setting [8]); 95.9% (active) in assay [4] (at 50.0 µM). In addition, the growth inhibition in assay [5] (setting [7]) was -19%; in assay [5] (setting [8]), 98% (active); in assay [5] (at 50.0 µM), 95.7% (active); in assay [6] (setting [7]), 5%; in assay [6] (setting [8]), 96% (active); in assay [6] (at 50.0 µM) it was 97.4% (active).
As to `Cc1c2ccncc2cc2c1sc1ccncc12`, the growth inhibition in assay [1] (setting [7]) was 97% (active); in assay [1] (setting [8]) it was 97% (active); in assay [1] (at 50.0 µM) it was 91.2% (active); in assay [2] (setting [7]) it was 95% (active); in assay [2] (setting [8]) it was 97% (active); in assay [2] (at 50.0 µM) it was 93% (active). Further, the growth inhibition in assay [3] (setting [7]) was 94% (active); in assay [3] (setting [8]), 99% (active); in assay [3] (at 50.0 µM), 91.2% (active); in assay [4] (setting [7]) it was 87% (active); in assay [4] (setting [8]), 98% (active); in assay [4] (at 50.0 µM), 90.5% (active). For the same compound, the growth inhibition in assay [5] (setting [7]) is 96% (active); in assay [5] (setting [8]), 98% (active); in assay [5] (at 50.0 µM), 89.5% (active); in assay [6] (setting [7]), 96% (active); in assay [6] (setting [8]) it was 97% (active); in assay [6] (at 50.0 µM), 89.3% (active).
For the compound `COc1ccc(C2c3cc4c(cc3OC(O)C2C)OCO4)c(OC)c1` (stereo not given), the growth inhibition in assay [1] (setting [7]) is -2%; in assay [1] (setting [8]) it was 96% (active); in assay [1] (at 50.0 µM) it was 85.6% (active); in assay [2] (setting [7]), 1%; in assay [2] (setting [8]), 95% (active); in assay [2] (at 50.0 µM), 58.5%. Further, the growth inhibition in assay [3] (setting [7]) is 5%; in assay [3] (setting [8]) it was 95% (active); in assay [3] (at 50.0 µM), 83.8% (active); in assay [4] (setting [7]), -8%; in assay [4] (setting [8]), 89% (active); in assay [4] (at 50.0 µM), 68.9%. For the same compound, the growth inhibition in assay [5] (setting [7]) was -4%; in assay [5] (setting [8]) it was 88% (active); in assay [5] (at 50.0 µM) it was 68.8%; in assay [6] (setting [7]), -5%; in assay [6] (setting [8]), 97% (active); in assay [6] (at 50.0 µM) it was 87.5% (active).
Turning to `CC(=O)C1CCC2C1(C)CC1OC13C21C=CC2(CC(O)CCC23C)C2C(=O)OC(=O)C21` (stereo not given), the growth inhibition in assay [1] (setting [7]) was -1%; in assay [1] (setting [8]), 98% (active); in assay [1] (at 50.0 µM), 99.4% (active); in assay [2] (setting [7]) it was 4%; in assay [2] (setting [8]) it was 97% (active); in assay [2] (at 50.0 µM), 91.5% (active). Further, the growth inhibition in assay [3] (setting [7]) was 2%; in assay [3] (setting [8]) it was 99% (active); in assay [3] (at 50.0 µM), 99.3% (active); in assay [4] (setting [7]) it was 3%; in assay [4] (setting [8]), 98% (active); in assay [4] (at 50.0 µM), 99.6% (active). Further, the growth inhibition is 2% in assay [5] (setting [7]); 98% (active) in assay [5] (setting [8]); 95.7% (active) in assay [5] (at 50.0 µM); 23% in assay [6] (setting [7]); 99% (active) in assay [6] (setting [8]); 99.2% (active) in assay [6] (at 50.0 µM).
`COc1cccc2c1C(=O)c1c(O)c3c(c(O)c1C2=O)CC(O)(C(C)=O)CC3OC1CC(NCC2(O)OCC(O)C(O)C2O)C(O)C(C)O1` (stereo not given): the growth inhibition in assay [1] (setting [7]) is 54%; in assay [1] (setting [8]) it was 98% (active); in assay [1] (at 50.0 µM), 85.2% (active); in assay [2] (setting [7]), 33%; in assay [2] (setting [8]), 98% (active); in assay [2] (at 50.0 µM) it was 86.5% (active). In addition, the growth inhibition in assay [3] (setting [7]) was 38%; in assay [3] (setting [8]) it was 98% (active); in assay [3] (at 50.0 µM), 79.8% (active); in assay [4] (setting [7]), 38%; in assay [4] (setting [8]), 94% (active); in assay [4] (at 50.0 µM) it was 73.3% (active). The growth inhibition is 27% in assay [5] (setting [7]); 98% (active) in assay [5] (setting [8]); 83.2% (active) in assay [5] (at 50.0 µM); 62% in assay [6] (setting [7]); 97% (active) in assay [6] (setting [8]); 87.9% (active) in assay [6] (at 50.0 µM).
In the case of `C=CCOC(=O)N(C(=O)OCC=C)C(Cc1ccc(O)cc1)C(=O)NNc1ccccc1` (stereo not given), the growth inhibition was 17% in assay [1] (setting [7]); 65% in assay [1] (setting [8]); 53.4% in assay [1] (at 50.0 µM); 2% in assay [2] (setting [7]); 33% in assay [2] (setting [8]); 44.5% in assay [2] (at 50.0 µM). The growth inhibition in assay [3] (setting [7]) is 11%; in assay [3] (setting [8]), 51%; in assay [3] (at 50.0 µM) it was 69.7%; in assay [4] (setting [7]), 5%; in assay [4] (setting [8]), 56%; in assay [4] (at 50.0 µM), 39%. Further, the growth inhibition in assay [5] (setting [7]) was 16%; in assay [5] (setting [8]) it was 90% (active); in assay [5] (at 50.0 µM), 70%; in assay [6] (setting [7]), 20%; in assay [6] (setting [8]) it was 62%; in assay [6] (at 50.0 µM) it was 84.3% (active).
As for `O=C(O)/C(Cl)=C(\Cl)C(=O)Nc1c(Cl)cccc1Cl`, the growth inhibition was -9% in assay [1] (setting [7]); 7% in assay [1] (setting [8]); 19.1% in assay [1] (at 50.0 µM); -3% in assay [2] (setting [7]); -7% in assay [2] (setting [8]); 51.1% in assay [2] (at 50.0 µM). The growth inhibition was -13% in assay [3] (setting [7]); 6% in assay [3] (setting [8]); 38.2% in assay [3] (at 50.0 µM); 1% in assay [4] (setting [7]); 5% in assay [4] (setting [8]); 36.4% in assay [4] (at 50.0 µM). Besides, the growth inhibition in assay [5] (setting [7]) is 3%; in assay [5] (setting [8]), 2%; in assay [5] (at 50.0 µM), 29.2%; in assay [6] (setting [7]), 19%; in assay [6] (setting [8]), 2%; in assay [6] (at 50.0 µM) it was 16.1%.
Regarding `C/C(=N\N=C(N)N)c1ccc2c(c1)Cc1cc(/C(C)=N/N=C(N)N)ccc1-2`, the growth inhibition in assay [1] (setting [7]) is 42%; in assay [1] (setting [8]) it was 98% (active); in assay [1] (at 50.0 µM), 87.8% (active); in assay [2] (setting [7]), 40%; in assay [2] (setting [8]), 99% (active); in assay [2] (at 50.0 µM) it was 88.8% (active). Moreover, the growth inhibition in assay [3] (setting [7]) was 39%; in assay [3] (setting [8]), 99% (active); in assay [3] (at 50.0 µM), 84.7% (active); in assay [4] (setting [7]), 43%; in assay [4] (setting [8]), 99% (active); in assay [4] (at 50.0 µM) it was 87.2% (active). In addition, the growth inhibition is 52% in assay [5] (setting [7]); 98% (active) in assay [5] (setting [8]); 83.3% (active) in assay [5] (at 50.0 µM); 54% in assay [6] (setting [7]); 98% (active) in assay [6] (setting [8]); 90% (active) in assay [6] (at 50.0 µM).
